ADAM10 inh = ADAM10 inhibition, QFRET primary screen | recombinant ADAM10, EDANS/DABCYL FRET peptide cleavage, 3 h | AID 720582 | inhibition, % at 7 µM | actives 0.62% (n = 370,000) | O14672;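 active = inhibition above a per-campaign cutoff equal to the mean of compounds falling between control-based bounds plus 3 SD, cut at about 20% in these data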;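 note: 0% = DMSO wells while the 100% control is not disclosed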
Target sequence (O14672 214-748 limits assumed): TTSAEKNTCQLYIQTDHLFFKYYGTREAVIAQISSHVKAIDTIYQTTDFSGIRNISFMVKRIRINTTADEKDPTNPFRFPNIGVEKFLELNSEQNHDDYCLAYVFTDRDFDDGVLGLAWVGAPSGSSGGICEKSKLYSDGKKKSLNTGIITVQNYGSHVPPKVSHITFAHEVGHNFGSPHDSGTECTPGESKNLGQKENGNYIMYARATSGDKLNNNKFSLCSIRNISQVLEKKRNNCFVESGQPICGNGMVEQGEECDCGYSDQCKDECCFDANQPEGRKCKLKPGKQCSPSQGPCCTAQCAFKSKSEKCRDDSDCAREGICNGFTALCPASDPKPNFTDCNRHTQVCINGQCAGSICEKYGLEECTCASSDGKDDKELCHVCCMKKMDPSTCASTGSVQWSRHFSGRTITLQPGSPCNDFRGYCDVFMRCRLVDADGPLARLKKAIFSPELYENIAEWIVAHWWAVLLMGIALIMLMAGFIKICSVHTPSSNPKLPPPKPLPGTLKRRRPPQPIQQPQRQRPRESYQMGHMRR
proKLK7 act = activators of human kallikrein-7 zymogen; P49862; purified proKLK7, EDANS-DABCYL substrate fluorescence; 100% is mature enzyme control, 0% vehicle; activation, % at 7 µM; actives 0.9% (n = 370,000);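 active = activation above the mean of all tested compounds plus 3 SD, computed per campaign excluding outliers beyond control limits, cut at about 13% in these data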
ADAM17 inh = ADAM17 inhibition, QFRET primary screen; P78536; recombinant ADAM17, EDANS/DABCYL FRET peptide cleavage; inhibition, % at 6.95 µM; actives 0.83% (n = 370,000);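 active = inhibition above the mean of compounds lying between control limits plus 3 SD, set per campaign, cut at about 8.5% in these data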;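 note: 0% = DMSO-only wells as the low control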
PLCb3 inh = blocks human PLC-beta3 enzyme activity. Q01970. inhibition, % at 12.2 µM. actives 0.18% (n = 370,000). Purified PLC-beta3, fluorogenic substrate, fluorescence; in the data active = inhibition above about 11%;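 note: 0% = median of compound wells on plate and 100% = full blocker control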
PLCg1 inh = PLC-gamma1 (human) inhibition, primary screen. P19174. purified PLC-gamma1, fluorogenic substrate, fluorescence. inhibition, % at 12.2 µM. actives 0.84% (n = 370,000). AID 720700; in the data active = inhibition above about 9.5%
ADAM10 confirm = confirmation of inhibitors of human ADAM10; actives 1% (n = 2,100); inhibition, % at 6.95 µM; ADAM10 QFRET peptide cleavage, EDANS fluorescence; shares compounds with ADAM10 inh; AID 743208;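 active = inhibition above about 20% chosen separately for each screening run, limit read from the data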;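 note: 0% = DMSO wells and 100% = marimastat wells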
ADAM17 counter = ADAM17 inhibition, counter-screen for ADAM10 exosite hits | shares compounds with ADAM10 inh | ADAM17 QFRET peptide cleavage, EDANS fluorescence | inhibition, % at 6.95 µM | actives 0.5% (n = 2,100) | AID 743214;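 active = mean triplicate inhibition above the solvent-only control wells' mean plus 3 SD, cut at about 12% in these data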;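 note: 0% = DMSO wells and 100% = marimastat wells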
ADAM10 counter = inhibits human ADAM10 in ADAM17 exosite counter-screen | shares compounds with ADAM17 inh | recombinant ADAM10, EDANS/DABCYL FRET peptide cleavage, 3 h | inhibition, % at 6.95 µM | actives 47% (n = 2,900) | AID 743256;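 active = mean inhibition over the triplicate runs exceeds the activity threshold set in the earlier primary screen, cut at about 20% in these data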;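 note: 0% = DMSO wells and 100% = marimastat wells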
ADAM17 confirm = human ADAM17 inhibition, confirmation | shares compounds with ADAM17 inh | recombinant ADAM17, EDANS/DABCYL QFRET peptide cleavage | inhibition, % at 6.95 µM | actives 65% (n = 2,900) | AID 743257;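 active = mean inhibition across replicates above the hit cutoff set in the primary screen, cut at about 8.5% in these data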;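 note: 0% = DMSO wells and 100% = marimastat wells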
Starred values were filed as active, the others as inactive; . = not tested or not shown. Rows were chosen to be rich in hits. Some 2.9% of all compounds tested hit in one or more screens of this group.

SMILES | ADAM10 inh | proKLK7 act | ADAM17 inh | PLCb3 inh | PLCg1 inh | ADAM10 confirm | ADAM17 counter | ADAM10 counter | ADAM17 confirm
O=S1(=O)c2ccc(N3CCSCC3)cc2Oc2ccccc2CN1Cc1cn(Cc2ccc(C(F)(F)F)cc2)nn1 | 20* | -1 | -1 | 2 | 0 | 10 | 3 | . | .
Cc1noc(C)c1COc1ccc(C(=O)OCC(=O)Nc2ccc3ccccc3c2)cc1 | 20* | -1 | 8.8* | -6 | -3 | 9 | 3 | 33* | 19*
OC(c1ccc(F)c(F)c1)c1nc(-c2csc3ccccc23)cs1 (stereo not drawn) | 10 | 0 | 6 | 2 | -1 | . | . | . | .
CCCCN1C(=O)Cc2c1nc(N)c1c(N)nc(N(CCC)CCC)c(C#N)c21 | -92 | -1 | -12 | -228 | -166 | . | . | . | .
O=C(NNC(=O)c1cc(-c2ccccc2)nc2ccccc12)Nc1cccc(Cl)c1 | 25* | -1 | 10* | -2 | -2 | 19 | 7 | 31* | 21*
COc1ccc(Br)c(Cn2c(C)c(C(=O)NCc3cccc([N+](=O)[O-])c3)sc2=O)c1 | 9 | 0 | 7 | 1 | 2 | . | . | . | .
NC(=O)c1cccc(S(=O)(=O)N2CCCCC2)c1 | -7 | -1 | 0 | 1 | -1 | . | . | . | .
Cc1cccc(-n2ncc3c(NCc4cccs4)ncnc32)c1 | 23* | 0 | 12* | 9 | 3 | 3 | 0 | 12 | 9.6*
CCc1ccccc1N=Nc1c(N)[nH]n(-c2ccccc2)c1=O | 9 | 1 | 3 | 4 | 7 | . | . | . | .
Cc1c(O)ccc(C(=O)COc2ccccc2F)c1O | 22* | -1 | 12* | 4 | 8 | 1 | 0 | 27* | 12*
CC(C)NC(=O)C1(C)CSCC(=O)N1C1CC1 (stereo not drawn) | -6 | 0 | -2 | 0 | 3 | . | . | . | .
CCOC(=O)C(C#N)(Cc1cc(OC)cc(OC)c1)Cc1cc(OC)cc(OC)c1 | -1 | 0 | 1 | 3 | -1 | . | . | . | .
COc1ccccc1N1CCN(C(=O)c2cc3c(s2)-c2ccccc2OC3)CC1 | -446 | -5 | -108 | -170 | -142 | . | . | . | .
Cc1cccc(OCCC(=O)Nc2ccc(C)c(S(=O)(=O)N3CCCCC3)c2)c1 | 26* | 1 | 14* | 2 | -2 | . | . | 36* | 18*
Cc1ccc(S(=O)(=O)Nc2ccc(NC(=O)Nc3cccc(C(F)(F)F)c3)cc2)cc1 | 41* | 0 | 22* | 9 | 9 | 9 | 3 | 43* | 19*
Cc1ccc(C)c(NC(=O)Cn2nnc(-c3ccncc3)n2)c1 | 1 | 0 | -2 | 1 | 1 | . | . | . | .
CCCn1c(N2CCN(C)CC2)nc2c1c(=O)[nH]c(=O)n2C | 6 | 0 | -3 | 4 | 3 | . | . | . | .
O=[N+]([O-])c1ccc(O)c(/C=N/Nc2ccccn2)c1 | 24* | 0 | 30* | -2 | -1 | 29* | 31* | 48* | 54*
COc1ccc(C2CC(O)(c3ccccc3)Oc3c(C)ccc(C)c32)cc1 (stereo not drawn) | 36* | 1 | 19* | 6 | 5 | 7 | 3 | 18 | 13*
CNC(=O)CCc1[nH]c2ccccc2c1Sc1ccccc1 | 20* | 1 | 9.1* | 5 | 8 | 1 | 0 | 4 | 3
FC(F)(F)c1ccccc1CN1CCCc2nc(-c3ccccc3)ccc21 | -69 | 1 | -18 | -54 | -39 | . | . | . | .
COc1ccc(NC(=O)c2cc(-c3cc(F)ccc3OC(C)C)n[nH]2)c(OC)c1 | 21* | 0 | 15* | 1 | 6 | 7 | 5 | 11 | 6
COc1ccc(C(O)c2nc(-c3cccc(C(C)C)c3)cs2)cc1 (stereo not drawn) | 21* | 0 | 11* | 0 | 1 | 6 | 2 | 18 | 8.7*
Cc1ccccc1Cn1cc(CN2[C@@H](C)COc3cc(Br)ccc3S2(=O)=O)nn1 | 10 | 0 | 3 | 1 | 2 | . | . | . | .
Cc1ccc(Cn2c(=N)c(C(=O)NC3CCCCC3)cc3c(=O)n4ccccc4nc32)cc1 | -463 | -1 | -140 | -125 | -95 | . | . | . | .
SMILES | ADAM10 inh | proKLK7 act | ADAM17 inh | PLCb3 inh | PLCg1 inh | ADAM10 confirm | ADAM17 counter | ADAM10 counter | ADAM17 confirm
Cc1cccc(C)c1NC(=O)CN(C)CC(=O)Nc1cc(Cl)ccc1C#N | -5 | 0 | 0 | 3 | 4 | . | . | . | .
CCN(CC)S(=O)(=O)c1cc(NC(=O)C2CCN(c3ncnc4sc(C)c(C)c34)CC2)ccc1Cl | 1 | 1 | 0 | -7 | -2 | . | . | . | .
Nc1[nH]c(C(=O)c2ccccc2)c(-c2ccccc2)c1C(=O)NCCc1c[nH]c2ccccc12 | 3 | 0 | 1 | 1 | -2 | . | . | . | .
CCN(CC)S(=O)(=O)c1ccc(N2CCOCC2)c(NC(=O)c2ccccc2)c1 | 10 | 0 | 2 | 2 | 2 | . | . | . | .
N#Cc1nc(COc2ccc(Br)cc2)oc1N1CCCC1 | 21* | -1 | 5 | 0 | 8 | 2 | 0 | . | .
CCc1ccc(/C=c2\s/c(=C\C(=O)C(C)(C)C)[nH]c2=O)cc1 | 33* | -1 | 17* | -11 | -15 | 11 | 5 | 20* | 17*
NC(=O)C1CCN(C(=O)CCC(=O)c2ccc(Br)cc2)CC1 | 8 | 0 | 2 | -1 | 2 | . | . | . | .
Cc1ccc(NS(=O)(=O)c2ccc(Cl)c(NC(=S)NC(=O)C3CCCCC3)c2)cc1Cl | 27* | 0 | 13* | -1 | -2 | 16 | 5 | 46* | 27*
CC(C)(C)NC(=O)C(c1ccc(-c2ccccc2)cc1)N(C[C@H]1CC[C@@H]([C@@H]2CC[C@H](CO)O2)O1)C(=O)c1ccc(C(C)(C)C)cc1 (stereo partly drawn) | 20* | 0 | 12* | 3 | 2 | 4 | 1 | 37* | 19*
CCOc1ccc(-n2c(SCc3nc4ccccc4[nH]3)nnc2-c2cccc(Cl)c2)cc1 | 0 | -1 | 1 | -4 | -5 | . | . | . | .

Compound activity from PubChem BioAssay.
